Measurements: PubChem BioAssay (NCATS)
Records with an inconclusive call do not appear. Calls of active or inactive are those of the source. Calls come from the whole dose curve; as a rule, active = well fitted inhibition curve with a large enough effect; inconclusive = small, poorly fitted or top-dose-only effect; inactive = flat fitted curve, though single readings scatter.

What follows are compounds tested on CP185 (assay: qHTS profiling for inhibitors of Plasmodium falciparum proliferation (AID 504749;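 note: 0% = DMSO vehicle and full inhibition = artemisinin control; nearly all actives have a fitted effect of over 60% in size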)). Details: P. falciparum in erythrocytes, SYBR Green DNA, 72 h; series mostly up to 28.7 µM; activity, negative = inhibition: at the top concentration.
Method in brief: (§1)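 SYBR Green fluorescence (ex 485 nm, em 535 nm) reports parasite DNA after 72 h compound exposure of infected red cells at 0.3% parasitemia, 2.5% hematocrit; signal normalized to 0.29 uM artemisinin and vehicle wells.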

Row | SMILES | activity, negative = inhibition
1 | NS(=O)(=O)c1cc(-c2nn[nH]n2)c(NCc2cccs2)cc1Cl | 12.1% (inactive)
2 | Cn1c(=O)c2c(ncn2CCO)n(C)c1=O | 10% (inactive)
3 | Nc1ncnc2c1ncn2[C@@H]1O[C@H](COP(=O)(O)O)[C@@H](O)[C@H]1O | 0.505% (inactive)
4 | COc1ccc(C(=O)N2CCN(CC(=O)N3CCOCC3)CC2)cc1 | 2.75% (inactive)
5 | C[C@@H]1O[C@@H](OC[C@H]2O[C@@H](Oc3c(-c4ccc(O)c(O)c4)oc4cc(O)cc(O)c4c3=O)[C@H](O)[C@@H](O)[C@@H]2O)[C@H](O)[C@H](O)[C@H]1O | 1.68% (inactive)
6 | CN1C(C)(C)CCCC1(C)C | 11.8% (inactive)
7 | Cc1cccc(C(=O)O)c1O | 2.41% (inactive)
8 | Cc1cc(NC(=O)C2=C(O)c3ccccc3S(=O)(=O)N2C)no1 | 2.39% (inactive)
9 | NCC1CCC(C(=O)Oc2ccc(CCC(=O)O)cc2)CC1 (stereo not drawn) | 10.1% (inactive)
10 | O=C(O)Cn1c(C(=O)Nc2nc(-c3ccccc3Cl)cs2)cc2ccccc21 | 1.09% (inactive)
11 | CC(=O)Nc1ccc(OCCOCCOc2ccc(NC(C)=O)cc2)cc1 | 5.86% (inactive)

What follows are compounds tested on CP191 in the same assay as above. Details: P. falciparum in erythrocytes, SYBR Green DNA, 72 h; series mostly up to 28.7 µM; activity, negative = inhibition: at the top concentration.
Method in brief: as §1

Row | SMILES | activity, negative = inhibition
12 | CNc1c2c(nn1C)CCCC2 | 13.5% (inactive)
13 | NC(=O)CC[C@@H](N)C(=O)O | 2.14% (inactive)
14 | Cc1c(C(=O)NCCO)[n+](=O)c2ccccc2n1[O-] | -7.52% (inactive)
15 | CCCCOC(=O)c1ccc(N)cc1 | 14.9% (inactive)
16 | CCCCCCCC(=O)OCC(O)CO (stereo not drawn) | 3.88% (inactive)
17 | CCOc1cc(NC(C)=O)ccc1C(=O)OC | 2.67% (inactive)
18 | C[C@@H](N)C(=O)O | 6.92% (inactive)
19 | CC(N)CCCC(C)(C)O (stereo not drawn) | 3.65% (inactive)
20 | O=C(O)Cc1ccc(CCNS(=O)(=O)c2ccc(Cl)cc2)cc1 | 3.84% (inactive)
21 | COC(=O)c1cccnc1 | -1.26% (inactive)
22 | O=C(Cn1ccnc1[N+](=O)[O-])NCCO | 8.78% (inactive)
23 | Cc1ccc(S(=O)(=O)NC(=O)NC2CCCCC2)cc1 | -3.56% (inactive)
24 | C[N+](C)(C)CC[N+]1(C)Cc2c(Cl)c(Cl)c(Cl)c(Cl)c2C1 | 10.4% (inactive)
25 | O=C(O)CCC(=O)O | 8.99% (inactive)
26 | NC(=O)NS(=O)(=O)c1ccc(N)cc1 | 4.82% (inactive)
27 | O=C(/C=C/c1ccccc1)OCc1ccccc1 | 5.84% (inactive)
28 | COc1cc(C(=O)NCCCCCC(=O)O)cc(OC)c1OC | 3.52% (inactive)
29 | O[C@@H]1CO[C@H]2[C@@H]1OC[C@@H]2O | 8.48% (inactive)

Row | SMILES | activity, negative = inhibition
30 | O=C(O)c1ccc(OCCCOc2ccc(C(=O)O)cc2)cc1 | 10.8% (inactive)
31 | CC(=O)NS(=O)(=O)c1ccc(N)cc1 | 1.5% (inactive)
32 | CC(=O)Nc1ccc(C(=O)O)cc1 | 6.23% (inactive)
33 | CC1CCc2cc(F)cc3c(=O)c(C(=O)O)cn1c23 (stereo not drawn) | -0.322% (inactive)
34 | CCc1cccc(CC)c1NC(=O)CN(CC(=O)O)CC(=O)O | 4.23% [at 12.8 µM] (inactive)
35 | O=c1[nH]c(=O)c2ccccc2o1 | 1.51% (inactive)
36 | CN/C(=C\[N+](=O)[O-])NCCSCc1csc(CN(C)C)n1 | 6.48% [at 12.8 µM] (inactive)
37 | NS(=O)(=O)c1cc(-c2nn[nH]n2)c(NCc2cccs2)cc1Cl | 0.3% (inactive)
38 | Cn1c(=O)c2c(ncn2CCO)n(C)c1=O | 16.7% (inactive)
39 | Nc1ncnc2c1ncn2[C@@H]1O[C@H](COP(=O)(O)O)[C@@H](O)[C@H]1O | -15.5% (inactive)
40 | COc1ccc(C(=O)N2CCN(CC(=O)N3CCOCC3)CC2)cc1 | 5.61% (inactive)
41 | C[C@@H]1O[C@@H](OC[C@H]2O[C@@H](Oc3c(-c4ccc(O)c(O)c4)oc4cc(O)cc(O)c4c3=O)[C@H](O)[C@@H](O)[C@@H]2O)[C@H](O)[C@H](O)[C@H]1O | 4.69% (inactive)
42 | CN1C(C)(C)CCCC1(C)C | 0.275% (inactive)
43 | Cc1cccc(C(=O)O)c1O | -5.47% (inactive)
44 | Cc1cc(NC(=O)C2=C(O)c3ccccc3S(=O)(=O)N2C)no1 | -5.3% (inactive)
45 | NCC1CCC(C(=O)Oc2ccc(CCC(=O)O)cc2)CC1 (stereo not drawn) | -3.09% (inactive)
46 | O=C(O)Cn1c(C(=O)Nc2nc(-c3ccccc3Cl)cs2)cc2ccccc21 | 1.72% (inactive)
47 | CC(=O)Nc1ccc(OCCOCCOc2ccc(NC(C)=O)cc2)cc1 | -6.68% (inactive)

Each compound was assayed on CP192 in the same assay as above. Details: P. falciparum in erythrocytes, SYBR Green DNA, 72 h; series mostly up to 28.7 µM; activity, negative = inhibition: at the top concentration.
Method in brief: as §1

Row | SMILES | activity, negative = inhibition
48 | CNc1c2c(nn1C)CCCC2 | 12.3% (inactive)
49 | NC(=O)CC[C@@H](N)C(=O)O | 2.27% (inactive)
50 | Cc1c(C(=O)NCCO)[n+](=O)c2ccccc2n1[O-] | 8.89% (inactive)
51 | CCCCOC(=O)c1ccc(N)cc1 | -0.454% (inactive)
52 | CCCCCCCC(=O)OCC(O)CO (stereo not drawn) | -8.42% (inactive)
53 | CCOc1cc(NC(C)=O)ccc1C(=O)OC | 0.85% (inactive)
54 | C[C@@H](N)C(=O)O | 0.415% (inactive)
55 | CC(N)CCCC(C)(C)O (stereo not drawn) | 8.5% (inactive)
56 | O=C(O)Cc1ccc(CCNS(=O)(=O)c2ccc(Cl)cc2)cc1 | -2.11% (inactive)
57 | COC(=O)c1cccnc1 | -14.5% (inactive)
58 | O=C(Cn1ccnc1[N+](=O)[O-])NCCO | 2.01% (inactive)
59 | Cc1ccc(S(=O)(=O)NC(=O)NC2CCCCC2)cc1 | -2.58% (inactive)
60 | C[N+](C)(C)CC[N+]1(C)Cc2c(Cl)c(Cl)c(Cl)c(Cl)c2C1 | 8.28% (inactive)
61 | O=C(O)CCC(=O)O | -11.1% (inactive)
62 | NC(=O)NS(=O)(=O)c1ccc(N)cc1 | 6.24% (inactive)
63 | O=C(/C=C/c1ccccc1)OCc1ccccc1 | 0.818% (inactive)
64 | COc1cc(C(=O)NCCCCCC(=O)O)cc(OC)c1OC | -0.483% (inactive)
65 | O[C@@H]1CO[C@H]2[C@@H]1OC[C@@H]2O | 0.122% (inactive)

Row | SMILES | activity, negative = inhibition
66 | O=C(O)c1ccc(OCCCOc2ccc(C(=O)O)cc2)cc1 | -0.383% (inactive)
67 | CC(=O)NS(=O)(=O)c1ccc(N)cc1 | 2.31% (inactive)
68 | CC(=O)Nc1ccc(C(=O)O)cc1 | 11.5% (inactive)
69 | CC1CCc2cc(F)cc3c(=O)c(C(=O)O)cn1c23 (stereo not drawn) | 0.988% (inactive)
70 | CCc1cccc(CC)c1NC(=O)CN(CC(=O)O)CC(=O)O | 1.36% [at 12.8 µM] (inactive)
71 | O=c1[nH]c(=O)c2ccccc2o1 | 5.81% (inactive)
72 | CN/C(=C\[N+](=O)[O-])NCCSCc1csc(CN(C)C)n1 | -0.44% [at 12.8 µM] (inactive)
73 | NS(=O)(=O)c1cc(-c2nn[nH]n2)c(NCc2cccs2)cc1Cl | -3.32% (inactive)
74 | Cn1c(=O)c2c(ncn2CCO)n(C)c1=O | 10.6% (inactive)
75 | Nc1ncnc2c1ncn2[C@@H]1O[C@H](COP(=O)(O)O)[C@@H](O)[C@H]1O | 4.49% (inactive)
76 | COc1ccc(C(=O)N2CCN(CC(=O)N3CCOCC3)CC2)cc1 | 2.08% (inactive)
77 | C[C@@H]1O[C@@H](OC[C@H]2O[C@@H](Oc3c(-c4ccc(O)c(O)c4)oc4cc(O)cc(O)c4c3=O)[C@H](O)[C@@H](O)[C@@H]2O)[C@H](O)[C@H](O)[C@H]1O | 0.935% (inactive)
78 | CN1C(C)(C)CCCC1(C)C | -0.767% (inactive)
79 | Cc1cccc(C(=O)O)c1O | 8.08% (inactive)
80 | Cc1cc(NC(=O)C2=C(O)c3ccccc3S(=O)(=O)N2C)no1 | 7.92% (inactive)
81 | NCC1CCC(C(=O)Oc2ccc(CCC(=O)O)cc2)CC1 (stereo not drawn) | -0.799% (inactive)
82 | O=C(O)Cn1c(C(=O)Nc2nc(-c3ccccc3Cl)cs2)cc2ccccc21 | -3.99% (inactive)
83 | CC(=O)Nc1ccc(OCCOCCOc2ccc(NC(C)=O)cc2)cc1 | 8.39% (inactive)
